# Results filed as inconclusive are left out. Unmarked numbers belong to inactive results. The call rests on the fitted dose curve; in most records, active means well fitted cell-killing curve with a large enough effect; inconclusive means small, poorly fitted or top-dose-only effect, or effect the other way; inactive means flat fitted curve, though single readings scatter.
# Test system: CASKI
# Assay: Primary qHTS to identify gynecologic anti-cancer compounds using libraries of approved drugs and bioactive compounds (AID 1345084); further: nearly all actives have a fitted effect of over 55% in size
# Conditions: Gynecologic cancer cell panel viability, ATPlite luminescence, 48 h; series mostly up to 57.5 µM; activity change, negative = cytotoxicity: at the top concentration
# In short: (§1)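 48 h compound exposure at 37 C, 5% CO2; five-point qHTS. ATPlite luminescence readout of cell ATP.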
# On the % scale 0 is the no-effect control and ±100 the full control effect.
row,Structure (SMILES),"activity change, negative = cytotoxicity"
1,COc1cccc(C(=O)N2CCN(C(=O)COc3cccc(C)c3)CC2)c1OC,-16%
2,C=C[C@H]1C(O[C@@H]2O[C@H](CO)[C@@H](O)[C@H](O)[C@H]2O)OC=C2C(=O)N3CCc4c([nH]c5ccccc45)[C@H]3C[C@H]21 (stereo partly specified),12.6% [at 25.3 µM]
3,C/C=C(/COC(=O)/C(C)=C/C)C(=O)OC(CC)c1ccc(OC)c(OC)c1 (stereo unspecified),8.78% [at 38.5 µM]
4,C=C1[C@H](OC(C)=O)[C@H]2[C@@H](OC(C)=O)[C@](C)(OC(C)=O)C[C@]2(OC(C)=O)C(=O)[C@H](C)/C=C/C(C)(C)C(=O)[C@H](OC(=O)C(C)C)[C@H]1OC(C)=O,4.11% [at 25.3 µM]
5,C=CC(C)(C)C12C=C(OC)C(=O)N3C(C(C)C)C(=O)NC31N(OC)c1ccccc12 (stereo unspecified),-3.57% [at 25.3 µM]
6,C/C1=C\CC[C@]2(C)O[C@@H]2[C@H](O)[C@H](C(C)C)[C@H](OC(=O)/C=C/c2ccccc2)C1,2.81% [at 38.5 µM]
7,c1ccc(N2CCN(CCc3nn[nH]n3)CC2)cc1,5.01%
8,C=C1CC2C(C)(CCC(=O)O)C(C(C)(C)O)CCC2(C)C2C(=O)OC(C)(C(=O)OC)C(=O)C12C (stereo unspecified),-11.3% [at 25.3 µM]
9,CC(C)=CCCC1(C)C=Cc2c(c(C)cc3c2[nH]c2ccccc23)O1 (stereo unspecified),-10.7% [at 38.5 µM]
10,CC1(C)CC[C@]2(C(=O)O[C@@H]3O[C@H](CO[C@@H]4O[C@H](CO)[C@@H](O)[C@H](O)[C@H]4O[C@@H]4O[C@H](CO)[C@H](O)[C@H](O)[C@H]4O)[C@@H](O)[C@H](O[C@@H]4O[C@H](CO)[C@@H](O)[C@H](O)[C@H]4O)[C@H]3O)CC[C@]3(C)C(=CCC4[C@@]5(C)CC[C@H](O[C@@H]6OC[C@@H](O)[C@H](O)[C@H]6O)[C@@](C)(C(=O)O)C5CC[C@]43C)[C@@H]2C1 (stereo partly specified),-6.95% [at 6.55 µM]

# Test system: Es-2
# Assay: as above
# Conditions: Gynecologic cancer cell panel viability, ATPlite luminescence, 48 h; series mostly up to 57.5 µM; activity change, negative = cytotoxicity: at the top concentration
# In short: as §1
row,Structure (SMILES),"activity change, negative = cytotoxicity"
1,C/C(=C\CCC1(C)C2CCC(C2)C1(C)O)C(=O)O (stereo unspecified),-4.03%
2,CC(=O)O[C@@H]1c2c3c(cc(O)c2C(=O)O[C@@H]1C)O[C@@]1(C)[C@@H](O)C[C@H]2C(C)(C)C(=O)C=C[C@]2(C)[C@@H]1C3,4.61% [at 25.3 µM]
3,COc1ccccc1Oc1ccc(N(Cc2cccnc2)S(=O)(=O)CC(F)(F)F)cc1,-0.485%
4,CC(C)C(NC(=O)c1ccc2ccccc2n1)C(=O)NC(CC(=O)O)C(=O)COc1c(F)cccc1F (stereo unspecified),8.91%
5,CC(C)=CCC[C@](C)(O)[C@H]1CC[C@]2(C)[C@@H]1[C@H](O)CC1[C@@]3(C)CC[C@H](O)C(C)(C)C3[C@@H](O[C@@H]3O[C@H](CO)[C@@H](O)[C@H](O)[C@H]3O[C@@H]3OC[C@@H](O)[C@H](O)[C@H]3O)C[C@]12C (stereo partly specified),4.91% [at 25.3 µM]
6,C=CC[C@]12C[C@@H](OC)C(=O)C(OC)=C1O[C@@H](c1cc(OC)c3c(c1)OCO3)[C@@H]2C,6.13% [at 25.3 µM]
7,CC(C)O[C@@H]1O[C@H](CO)[C@@H](O)[C@H](O)[C@H]1O,3.59%
8,C[C@@H]1CN(Cc2ncccn2)C[C@H]1c1nc2c(cnn2C2CCOCC2)c(=O)[nH]1,12.4%
9,CN[C@H](CC(C)C)C(=O)N[C@H]1C(=O)N[C@@H](CC(N)=O)C(=O)N[C@H]2C(=O)N[C@H]3C(=O)N[C@H](C(=O)N[C@H](C(=O)O)c4cc(O)cc(O)c4-c4cc3ccc4O)[C@H](O[C@H]3C[C@](C)(N)[C@@H](O)[C@H](C)O3)c3ccc(c(Cl)c3)Oc3cc2cc(c3O[C@@H]2O[C@H](CO)[C@@H](O)[C@H](O)[C@H]2O[C@H]2C[C@](C)(NCc3ccc(-c4ccc(Cl)cc4)cc3)[C@@H](O)[C@H](C)O2)Oc2ccc(cc2Cl)[C@H]1O,-1.16% [at 25.3 µM]
10,C=C1CC[C@H]2[C@@](C)(CCC(O)[C@@]2(C)CO)[C@@H]1CCC1=CCOC1=O (stereo partly specified),-2.48% [at 38.5 µM]
11,CC1CCC2(C=O)C(CO)=CCCC2C1(C)CC(=O)O (stereo unspecified),0.549%
12,C=CC1(C)C=C2CCC3C(C)(C)C(O[C@@H]4O[C@@H](CO)[C@H](O)[C@H]4O)CCC3(C)C2CC1O[C@@H]1O[C@H](C)[C@H](O)[C@H](O)[C@H]1O (stereo partly specified),5.06% [at 25.3 µM]
13,C/C(=C\CC[C@@H](C)[C@H]1CC(O)[C@@]2(C)C3CC[C@H]4C(C)(C)[C@@H](OC5OCC(O)C(O)C5OC5OC(CO)C(O)C(O)C5O)CC[C@@]45C[C@@]35CC(O)[C@]12C)C(=O)O (stereo partly specified),5.39% [at 25.3 µM]
14,CC(C)(C)NCCCNC(=O)c1cccc(Br)c1,-0.408%
15,CC(=O)OC1C[C@]2(C)C(O)CC(C)=C[C@H](OC(=O)c3ccc(O)cc3)C2[C@]1(O)C(C)C (stereo partly specified),2.16% [at 25.3 µM]
16,C=C1CC[C@@H]2[C@](C)(CO[C@@H]3O[C@H](CO)[C@@H](O)[C@H](O)[C@H]3O)[C@H](O)CC[C@@]2(C)[C@@H]1C/C=C1/C(=O)OC[C@H]1O,7.52% [at 25.3 µM]

# Reference: PubChem BioAssay (NCATS)
